# Test results published in paper PMC4336329 (PLoS ONE, 2015).
# The whole screen tested about 310,000 compounds, of which about 14,000 (4.5%) showed an effect of 50% or more. The effect is printed as a negative number. The sample as a whole holds a higher share of strong results than the screen did.
# Target: human ether-à-go-go-related gene (hERG) potassium channel (human, UniProt Q12809)
# Experiment: primary screen, population patch clamp on CHO cells stably expressing hERG; higher = less effect of the substance
# 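Also: peak tail current of the secondary pulse compared with the same well before compound.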
# human ether-à-go-go-related gene (hERG) potassium channel, sequence (Q12809 whole entry, looked up): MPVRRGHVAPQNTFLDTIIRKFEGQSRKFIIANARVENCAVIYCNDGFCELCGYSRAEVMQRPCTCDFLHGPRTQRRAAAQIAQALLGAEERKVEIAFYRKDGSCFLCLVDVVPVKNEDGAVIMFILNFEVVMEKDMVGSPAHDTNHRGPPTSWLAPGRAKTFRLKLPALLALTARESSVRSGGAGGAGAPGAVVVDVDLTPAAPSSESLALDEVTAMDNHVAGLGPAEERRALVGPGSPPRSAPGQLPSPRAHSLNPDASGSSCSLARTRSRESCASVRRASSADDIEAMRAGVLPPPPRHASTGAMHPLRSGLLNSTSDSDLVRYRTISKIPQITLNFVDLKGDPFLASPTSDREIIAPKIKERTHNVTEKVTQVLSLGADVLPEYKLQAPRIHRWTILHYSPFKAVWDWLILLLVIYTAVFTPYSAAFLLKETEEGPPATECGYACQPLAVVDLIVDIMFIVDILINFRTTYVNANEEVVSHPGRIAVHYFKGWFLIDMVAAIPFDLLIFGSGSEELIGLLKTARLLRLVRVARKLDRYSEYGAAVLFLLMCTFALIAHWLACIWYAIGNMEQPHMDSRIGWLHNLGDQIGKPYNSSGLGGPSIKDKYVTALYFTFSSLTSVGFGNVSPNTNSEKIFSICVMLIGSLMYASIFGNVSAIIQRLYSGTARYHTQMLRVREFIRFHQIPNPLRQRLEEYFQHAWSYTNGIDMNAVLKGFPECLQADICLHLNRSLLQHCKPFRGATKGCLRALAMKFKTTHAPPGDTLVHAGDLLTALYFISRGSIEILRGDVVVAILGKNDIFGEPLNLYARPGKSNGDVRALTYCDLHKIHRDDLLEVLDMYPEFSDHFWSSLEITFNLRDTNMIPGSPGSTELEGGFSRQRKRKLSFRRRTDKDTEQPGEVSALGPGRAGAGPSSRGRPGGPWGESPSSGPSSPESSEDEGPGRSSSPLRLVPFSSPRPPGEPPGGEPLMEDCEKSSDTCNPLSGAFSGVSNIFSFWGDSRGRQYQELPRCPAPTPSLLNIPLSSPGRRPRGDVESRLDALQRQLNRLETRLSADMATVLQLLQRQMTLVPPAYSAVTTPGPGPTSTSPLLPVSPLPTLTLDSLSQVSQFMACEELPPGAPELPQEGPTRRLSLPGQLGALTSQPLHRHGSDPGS
row,SMILES,"hERG current change (%, negative = inhibition) at 10uM [%]"
1,CCc1ccc2[nH]c(=O)c(CN(Cc3ccco3)C(=S)NCC3CCCO3)cc2c1 (stereo not shown),-19
2,CCCC(C)NC(=O)CN1C(=O)c2cccc3cccc1c23 (stereo not shown),1.42
3,Cc1c(N=Cc2c(O)n(Cc3ccccc3)c(=O)[nH]c2=O)c(=O)n(-c2ccccc2)n1C,-5.81
4,CCC(C)(C)n1nnnc1C(c1ccc(OC)c(OC)c1)N1CCN(c2ccc(OC)cc2)CC1.Cl (stereo not shown),-15.9
5,CSc1ccc(C(=O)C2CCCN(CCCn3cccn3)C2)cc1 (stereo not shown),-76.8
6,O=C(Nc1ccccc1)NC1CCN(CCCN2C(=O)c3ccccc3C2=O)CC1,-61.4
7,O=C(CSc1nnc(-c2cnccn2)n1Cc1ccco1)c1ccc2ccccc2c1,-15.4
8,CSc1ccccc1NC(=O)CN(C)C(=O)CCc1c[nH]c2ccccc12,0.0989
9,Cc1ccc(N2CC(C(=O)Nc3ccccc3C(=O)NC3CCCCC3)CC2=O)cc1C (stereo not shown),-17.9
10,CC(=O)c1cc(C(=O)Nc2ccc3ccccc3c2)c(C)o1,13.8
11,Cc1nc(N2CCN(c3ccccn3)CC2)c2c(C)c(C(=O)Nc3ccc(Br)cc3C)sc2n1,11.6
12,O=C(Nc1cccc2[nH]ncc12)c1ccc(F)cc1,-17.4
13,CCOC(=O)N1CCC(=NNc2ccc(S(N)(=O)=O)cc2[N+](=O)[O-])CC1,-11.8
14,CCCn1c(NC(=O)CCS(=O)(=O)c2ccc(C)cc2)nc2ccccc21,-24.2
15,CCn1nc(C)c(CN2CCC(C(=O)Nc3cccc(-c4cccc(F)c4)c3)CC2)c1C,-67
16,CC1CCC2(CC1)NC(=O)N(CC(=O)NCc1cccs1)C2=O (stereo not shown),1.95
17,O=C(O)/C(=C\c1ccccc1)c1ccccc1,-0.424
18,CCOc1cc(/C=N/n2cnnc2)ccc1OS(=O)(=O)c1ccccc1,-57.7
19,NC(=O)CC1NC(=O)c2cc([N+](=O)[O-])cc(I)c2OCCC(C(N)=O)NC(=O)[C@@H]2CCCN2C1=O (stereo partly shown),6.79
20,Cc1ccc(-n2ncc3c2CC(C)(C)CC3NC(=O)CCN2CCCCC2=O)cc1 (stereo not shown),3.16
21,C[C@H]1CCC(=O)N([C@H](CSc2ccccc2)Cc2ccccc2)CC1,-37
22,CN1CCCC(OC(=O)COc2ccc(Br)cc2)C1.Cl (stereo not shown),-12.8

row,SMILES,"hERG current change (%, negative = inhibition) at 10uM [%]"
1,COc1cc(OC)cc(C(=O)OCC(=O)NCCCc2ccccc2)c1,12.2
2,CC(=O)c1ccc(S(=O)(=O)N(C)C(C)CCc2ccco2)cc1 (stereo not shown),-6.81
3,COc1ccc2oc(C)c(C(=O)c3ccccc3)c2c1,-7.34
4,CCOC(=O)N1CCC(Nc2c(NCCN3CCN(c4cccc(Cl)c4)CC3)c(=O)c2=O)CC1,-0.879
5,CC(CCC(=O)Nc1nncs1)C(=O)O (stereo not shown),-6.61
6,Cn1c(SCC(=O)Nc2ccc3c(c2)OCCO3)nnc1-c1ccco1,8.89
7,CCOc1ccc(N(CC(=O)NC2CCCCC2)C(=O)CCC(=O)Nc2ccccn2)cc1,-23.3
8,COC(=O)c1ccc(OCC2c3cc(OC)c(OC)cc3CCN2C(C)=O)cc1 (stereo not shown),8.8
9,CCOC(=O)c1cc(CC)sc1NC(=O)C1CC1,-7.16
10,COC(=O)c1cc(COC(=O)c2nc3nccc(C)n3n2)oc1C,15.7
11,COc1ccc(C(CCN2CCOCC2)c2c(OC)cc(OC)c3c(C)cc(=O)oc23)cc1 (stereo not shown),-69.2
12,CCCC(=O)Nc1cc(-c2nnc(OC)c3ccccc23)ccc1N1CCCCC1,-36.3
13,COc1ccc(NS(=O)(=O)c2cccc(C(=O)NCC3(N4CCCCC4)CCCCC3)c2)cc1,-55.4
14,COc1cc2c(cc1OC)C(c1cc(OC)c(OC)cc1[N+](=O)[O-])N(C(C)=O)CC2 (stereo not shown),26
15,O=C(NCCCN1CCN(c2ccc(F)cc2)CC1)NC12CC3CC(CC(C3)C1)C2,-73.2
16,CC(C)Oc1cccc(C(=O)NC(=S)Nc2cccc(NC(=O)c3ccccc3Cl)c2)c1,-11.9
17,CC(C)(C)NC(=O)C(OC(=O)c1cccs1)c1ccccc1 (stereo not shown),58.8
18,CCCCCCN1C2=NCCCN2c2ccccc21.Cl,-78.3
19,COCCCn1c(=N)c(C(=O)NCC2CCCO2)cc2c(=O)n3ccccc3nc21 (stereo not shown),-64.3
20,Cc1ccc(S(=O)(=O)NC2=NCN(CCN3CCOCC3)CN2)cc1,8.55
21,CCOCCCNC(=O)CCc1nnc2n(CCC(C)C)c(=O)c3ccccc3n12,-22.5
